PubChem BioAssay (Tox21)
Inconclusive results are not listed. The source made the active and inactive calls. Calls follow the shape of the dose curve; as a rule, active = well fitted cell-killing curve with a large enough effect in the repeat runs; inconclusive = weak or mixed curves, or effect the other way; inactive = no such curve, though single readings can be large or run the other way. Starred links: 1 amine or outer side, 2 acyl side, 3 side chain; linkers in the order of their positions; H or OH if unused. Positions of bridges follow the written chain, without caps; N, C: chain ends. Non-standard residues stand in square brackets, D forms with d. Residues, ends and D or L forms follow the SMILES beside them. *: point of attachment. X5 = NC1=N[C@@H]([C@H](N[*:1])C(=O)[*:2])C[C@H](O)N1; ΔAla(Z-3-ureido) = NC(=O)N/C=C(\N)C(=O)O; β3hOrn = NCCC[C@H](N)CC(=O)*; Dap = NC[C@H](N)C(=O)O

Experiment: qHTS assay to identify small molecule antagonists of the glucocorticoid receptor (GR) signaling pathway - cell viability counter screen (AID 720693); also: nearly all actives have a fitted effect of over 55% in size
Conditions: GR-bla HeLa viability, CellTiter-Glo luminescence, 18 h, with 5 nM dexamethasone present; series mostly up to 58.5 µM; viability change, negative = cytotoxic: at the top concentration
% is scaled to controls: 0 for no effect and ±100 for the full control effect.

Structure (SMILES)	viability change, negative = cytotoxic
O=C(O)c1ccc(OCCn2ccnc2)cc1	0.106% (inactive)
COc1ccc(CNCC(O)COc2ccc3[nH]c(=O)ccc3c2)cc1OC (stereo not drawn)	-1.55% (inactive)
Cc1cc(C(=O)NNCc2ccccc2)no1	3.2% [at 27 µM] (inactive)
Nc1ncnc(Nc2ccc(Cl)cc2)n1	-8.08% (inactive)
CCCCC(=O)OCC(=O)[C@]1(O)Cc2c(O)c3c(c(O)c2[C@@H](O[C@H]2C[C@H](NC(=O)C(F)(F)F)[C@H](O)[C@H](C)O2)C1)C(=O)c1c(OC)cccc1C3=O	-14.3% (inactive)
CCCCCCCCCCCCCCCCCCCCCCO	1.5% (inactive)
O=C1NC(=O)[C@H]2[C@@H]1[C@@H]1C=C[C@H]2C1	20.3% (inactive)
O=C(O)C1CCCN1 (stereo not drawn)	2.03% (inactive)
NC(=O)OCC(O)COc1ccc(Cl)cc1 (stereo not drawn)	4.44% [at 27 µM] (inactive)
COC(=O)CC[C@H](N)C(=O)O	-5.08% (inactive)
CC1(C)S[C@@H]2[C@H](NC(=O)C(C(=O)O)c3ccsc3)C(=O)N2[C@H]1C(=O)O (stereo partly drawn)	-0.216% (inactive)
CCOC(=O)Oc1c(OC)cc(C(=O)O[C@@H]2C[C@@H]3CN4CCc5c([nH]c6cc(OC)ccc56)[C@H]4C[C@@H]3[C@H](C(=O)OC)[C@H]2OC)cc1OC	-4.42% [at 27 µM] (inactive)
CC(O)CN(C)C (stereo not drawn)	7.79% (inactive)
CO[C@H]1O[C@@H]2O[C@@]3(C)CC[C@H]4[C@H](C)CC[C@@H]([C@H]1C)[C@@]24OO3	-0.776% (inactive)
CCCCCCCCCCCCCCCC(=O)O[C@@H]1[C@@H](O)[C@@H](O)[C@@H]([C@H](NC(=O)[C@@H]2C[C@@H](CCC)CN2C)[C@H](C)Cl)O[C@@H]1SC	-3.56% (inactive)
COc1ccccc1N1CCN(CCCC(=O)c2ccc(F)cc2)CC1	2.19% (inactive)
COC1=C(C(=O)O)N2C(=O)[C@@H](NC(=O)[C@H](N)C3=CCC=CC3)[C@H]2SC1	10.7% (inactive)

Structure (SMILES)	viability change, negative = cytotoxic
CCNC(=O)[C@@H]1CCCN1C(=O)[C@H](CCCN=C(N)N)NC(=O)[C@H](CC(C)C)NC(=O)[C@@H](CC(C)C)NC(=O)[C@H](Cc1ccc(O)cc1)NC(=O)[C@H](CO)NC(=O)[C@H](Cc1c[nH]c2ccccc12)NC(=O)[C@H](Cc1cnc[nH]1)NC(=O)[C@@H]1CCC(=O)N1	-1.5% (inactive)
NCCCC[C@H](NC(=O)[C@@H]1CCCN1C(=O)[C@@H]1CSSC[C@H](NC(=O)CNC(=O)CNC(=O)CN)C(=O)N[C@@H](Cc2ccc(O)cc2)C(=O)N[C@@H](Cc2ccccc2)C(=O)N[C@@H](CCC(N)=O)C(=O)N[C@@H](CC(N)=O)C(=O)N1)C(=O)NCC(N)=O (H-GGGCYFQNCPKG-NH2; disulfide 4-9)	4.58% (inactive)
NCCC[C@H](N)CC(=O)N[C@H]1CNC(=O)[C@H]([C@H]2C[C@H](O)NC(N)=N2)NC(=O)/C(=C/NC(N)=O)NC(=O)[C@H](CO)NC(=O)[C@H](CO)NC1=O (β3hOrn-[Dap]SS[ΔAla(Z-3-ureido)][X5]; lactam 1-C)	5.13% (inactive)
CCCC1C(=O)N2C(N(C)C)=Nc3ccc(C)cc3N2C1=O (stereo not drawn)	-2% [at 27 µM] (inactive)
CC(=O)N[C@@H]1C(O[C@H]2O[C@H](C(=O)O)C(O)[C@H](O)[C@H]2O)[C@H](O)[C@@H](CO)O[C@H]1O[C@@H]1C(C(=O)O)O[C@@H](O[C@H]2[C@H](O)[C@@H](CO)OC(O)[C@@H]2NC(C)=O)[C@H](O)[C@H]1O (stereo partly drawn)	7.33% (inactive)
COc1cc(C[C@@H]2NCCc3cc(O)c(O)cc32)cc(OC)c1OC	-7.88% (inactive)
CC(=O)Nc1c(I)c(C(=O)N[C@H]2C(O)O[C@H](CO)[C@@H](O)[C@@H]2O)c(I)c(N(C)C(C)=O)c1I (stereo partly drawn)	6.49% [at 27 µM] (inactive)
O=C(O)[C@@H](O)[C@H](O)[C@H](O)[C@@H](O)C(=O)O (tested in a mixture with another compound)	-4.73% (inactive)
CC(=O)Nc1c(I)c(C(=O)O)c(I)c(N(C)C(C)=O)c1I	2.79% (inactive)
COC(=O)CCC(=O)CN	0.301% (inactive)
Cc1ccc(C2(O)CCN(CCCC(=O)c3ccc(F)cc3)CC2)cc1	0.454% (inactive)
CNc1cc(OC)c(C(=O)N[C@H]2CCN(Cc3ccccc3)[C@H]2C)cc1Cl	-1.28% (inactive)
Cc1ccc(S(=O)(=O)NC(=O)N[C@@H](C)Cc2ccccc2)cc1	0.646% (inactive)
C=CC1=C(C)C2=CC3=NC(=C(CC(=O)[O-])C4=NC(=C(C)C4=C([O-])[O-])C=c4[n-]c(c(C)c4CC)=CC1=N2)C(CCC(=O)[O-])C3C.[Cu+2].[Na+].[Na+].[Na+] (stereo not drawn)	4.95% (inactive)
CCN(CC)CCOc1ccccc1OC	12.3% (inactive)
NC[C@@H]1O[C@H](O[C@H]2[C@@H](O)[C@H](O[C@@H]3[C@@H](O)[C@H](N)C[C@H](N)[C@H]3O[C@H]3O[C@H](CO)[C@@H](O)[C@H](O)[C@H]3N)O[C@@H]2CO)[C@H](N)[C@@H](O)[C@@H]1O	0.626% (inactive)
